# Experimental data taken from PubChem BioAssay AID2315 (National Center for Advancing Translational Sciences (NCATS), 2010).
# Among all 290,000 compounds or so, about 27,000 (9.3%) were called active. The full list was thinned out, with actives kept by preference. A number with no mark means an inactive call. Rule as the data show it: active = inhibition mostly above about 28% (no sharp cut-off); inactive = mostly below about 43%.
# Assay: A qHTS for Small Molecule Inhibitors of Shiga Toxin; also: 0% is about no effect
# Conditions: Vero cells, Shiga toxin protein synthesis inhibition reporter; at 38.7 µM, stronger effect = higher value
row,Structure (SMILES),inhibition
1,COC(=O)c1ccc(CNC(=O)C2CCC(=O)N(Cc3ccccn3)C2)cc1 (stereo not given),-9.5%
2,CCCN1CCN(C(=O)CCCNC(=O)c2ccc(Cl)cc2)CC1,-8.41%
3,O=C(N/C(=C\c1ccc([N+](=O)[O-])cc1)C(=O)N1CCCCC1)c1ccco1,-18.7%
4,COc1cc(CNCc2ccc(OC)c3ccccc23)cc(OC)c1OC,-2.52%
5,Cc1nnc2sc(-c3ccco3)nn12,-4.02%
6,CCOc1ccc(C2/C(=C(/O)c3ccc4c(c3)CC(C)O4)C(=O)C(=O)N2CCCn2ccnc2)cc1 (stereo not given),14.2%
7,N#C/C(=C/c1ccc(Cl)cc1)NC(=O)c1ccccc1,69.2% (active)
8,CC1CC(C)CN(C(=O)CCNC(=O)Cn2cnc3ccccc3c2=O)C1 (stereo not given),-11.9%
9,O=C1NC(c2ccncc2)Nc2sc3c(c21)CCCC3 (stereo not given),64.1% (active)
10,O=C(NCc1ccccc1)C1CCN(C(=O)Cc2ccccc2)CC1,-23.8%
11,COc1ccc(CC(=O)Nc2nc(-c3ccc(F)c(F)c3)cs2)cc1OC,-2.51%
12,CCOc1ccc(CNC(=O)C2CCCN(c3nnc(C)c4c(C)n(-c5ccccc5)nc34)C2)cc1 (stereo not given),-7.91%
13,Cc1nc2ccccc2c2oc(C(=O)NCC3CCCO3)cc12 (stereo not given),-16%
14,CCC(C(=O)NC1CCCCC1)N(C(=O)c1snc(C(N)=O)c1N)c1ccc(OC)cc1OC (stereo not given),16.5%
15,Cc1ccc(NC(=O)CN2CCc3ccccc3C2)cc1C,17%
16,CCn1ccnc1CN(C)C(=O)c1ccc2nc(Cc3ccc(OC)cc3)oc2c1,-2.76%
17,COc1ccc([N+](=O)[O-])cc1N(CC(O)CN(CC(C)C)CC(C)C)S(=O)(=O)c1ccc(C)cc1 (stereo not given),12.3%
18,Cc1ccc(NC(=S)Nc2ncccc2C)c(C)c1,54.2% (active)
19,Cc1cccc(N2CCN(S(=O)(=O)c3ccc(-c4cc(C)no4)s3)CC2C)c1 (stereo not given),-9.9%
20,O=C(O)CCCC(=O)N1N=C(c2ccco2)CC1c1ccco1 (stereo not given),-14%
21,C#CCNc1ccc(C(=O)OCC)cc1,58.3% (active)
22,Cc1ccc(OS(=O)(=O)c2ccc(-c3csc(C)n3)s2)c(C)c1,-11.1%
23,C=C(C)CSc1nc(N)c2c3c(sc2n1)CCC3,77.1% (active)
24,Cc1cnc(NC(=O)CSc2nnc(-c3ccc(Cl)cc3Cl)n2N)s1,20.9% (active)

row,Structure (SMILES),inhibition
1,O=C1c2ccccc2C(=O)c2c1cccc2N1CCN(CCO)CC1,75.3% (active)
2,Cn1c(C(=O)N2CCCC(C(=O)NCc3ccccc3)C2)cc2sccc21 (stereo not given),18.4%
3,COc1ccc(N=Nc2c(-c3ccc(OC)cc3)[nH]oc2=O)cc1,-1.4%
4,Cc1ccc(NC(=O)CN(C)CC(=O)Nc2cccc(F)c2)cc1[N+](=O)[O-],14.5%
5,O=S(=O)(NCCCCCCNS(=O)(=O)c1c(F)cccc1F)c1ccc2c(c1)OCCO2,-3.9%
6,Cc1ccc(CS(=O)(=O)CCC(=O)NCc2ccc(F)cc2)cc1,-8.45%
7,Cc1ccc(C)c(C(=O)N2CCC(n3nccc3NC(=O)C3CC3)CC2)c1,-24.8%
8,COc1cccc(Cn2cc(/C=N/NC(=O)c3cc(O)cc(O)c3)c3ccccc32)c1,-3.1%
9,CCc1ccccc1NC(=O)[C@@H]1CCC(=O)N1C1OC(=O)c2c1ccc(OC)c2OC (stereo not given in full),-2.37%
10,CC1CCN(C2=NC(=O)/C(=C/c3ccc(O)cc3)S2)CC1,38.6%
11,COCCN1C(=O)C(=O)/C(=C(/O)c2ccc(S(=O)(=O)N3CCOCC3)cc2)C1c1ccc(OC)c(OC)c1 (stereo not given),-8.01%
12,CCCCn1c(O)c(C(CC)=NCc2ccco2)c(=O)[nH]c1=O,-7.37%
13,COC(=O)c1cccc([N+](=O)[O-])c1CS(=O)(=O)c1ccc(C)cc1,-10.2%
14,CC(=O)Nc1c2c(nn1-c1cccc(C)c1)CSC2,-5.43%
15,CC(C)C(c1nnnn1C1CCCCC1)N1CCN(C(=O)c2ccco2)CC1 (stereo not given),-10.3%
16,CSc1ccc(C#N)cc1NC(=O)c1cccc(Cl)c1,-14.6%
17,O=C(Nc1ccccc1)/C(=C/c1ccc([N+](=O)[O-])cc1)NC(=O)c1ccccc1,0.876%
18,c1ccc(CN=C2Nc3ccccc3CS2)nc1,59.8% (active)
19,O=C(O)c1ccc(OCC2CCCO2)cc1 (stereo not given),-1.54%
20,O=C(Oc1ccccc1C(=S)N1CCCCC1)c1cc([N+](=O)[O-])cc([N+](=O)[O-])c1,13%
21,CCC(=O)Nc1ccc(S(=O)(=O)Nc2c(NC)c3ccccc3oc2=O)cc1,8.69%
22,COc1cccc(-c2nc3ccc(N4CCN(C)CC4)cc3[nH]2)c1,-25.4%
23,Nc1nonc1-n1nnc(C(=O)N/N=C/c2c[nH]c3ccccc23)c1-c1ccccc1,-17%
24,Cc1ccc(F)c(NC(=O)CCc2ccccc2)c1,70.1% (active)

row,Structure (SMILES),inhibition
1,Nc1ccccc1Sc1ccc(C(F)(F)F)cc1[N+](=O)[O-],-8.21%
2,COc1ccnc2c1c(=O)n(Cc1cccc(F)c1)c(=O)n2C,-2.76%
3,CCc1ccc(-c2cc3c(=O)n(CC(=O)NCCCN4CCN(Cc5ccccc5)CC4)nc(C)n3n2)cc1,-5.95%
4,CCN(CCCNC(=O)c1ccc2c(c1)NC(=O)CN2C)c1cccc(C)c1,-5.92%
5,CS(=O)(=O)c1ccc2nc(NC(=O)c3ccc(Cl)nc3)sc2c1,70.7% (active)
6,CCCn1c(C)cc(C(=O)COC(=O)c2c(C)nn(-c3ccccc3)c2C)c1C,37.3% (active)
7,COc1ccc(C(=O)O)cc1S(=O)(=O)NCc1cccnc1,2.47%
8,COC(=O)c1cc(NC(=O)c2cccnc2)ccc1N1CCOCC1,26.8%
9,Oc1ccc(Br)cc1C=Nc1ccc2[nH]ncc2c1,-11.4%
10,O=C(Nc1nc2cc3c(cc2s1)OCCO3)c1cccc(S(=O)(=O)N2CCOCC2)c1,53.6%
11,COc1ccc(-c2csc(NC3OC(=O)c4ccccc43)n2)cc1 (stereo not given),41.6% (active)
12,CC(=O)Oc1ccc2c(c1)C(=O)c1ccccc1C2=O,49.5%
13,CCOC(=O)N1CCN(C(=O)CSc2ccc(Cl)cc2)CC1,93.2% (active)
14,NNC(=O)c1ccc(Cl)cc1Cl,16.2%
15,COc1ccc(CCNS(=O)(=O)c2cccc3cccnc23)cc1OC,18.1%
16,COc1ccc(NC(=O)COc2ccc(C(=O)c3ccc(F)cc3)cc2)cc1S(N)(=O)=O,-4.25%
17,CC(=O)NN1C(=O)c2ccccc2NC1c1ccccc1 (stereo not given),4.01%
18,COc1ccc(CNS(=O)(=O)c2cc(-c3cc(C)no3)ccc2C(C)C)cc1,-15.5%
19,Cc1ccnc(NS(=O)(=O)c2ccc(NC(=O)c3oc4ccc(F)cc4c3C)cc2)n1,-7.64%
20,O=C(Nc1cccnc1)c1ccc(Cl)c([N+](=O)[O-])c1,52.4%
21,CCCc1nc2ccccc2c(=O)n1NC(=O)c1c(O)c2ccccc2[nH]c1=O,110% (active)
22,Cc1ccc(COc2ccc(/C=N/NC(=O)CN3CCCCC3)cc2)cc1,87.5% (active)
23,O=C(Nc1ccc(Cl)cc1)Nc1nnc(/C=C/c2ccccc2)s1,-5.24%
24,CCOC(OCC)OCC,11.5%

row,Structure (SMILES),inhibition
1,Cc1ccc(NC(=O)CSc2sc3c(O)cc(=O)[nH]c3c2C#N)cc1C,-11.9%
2,O=C(NNC(=O)C1CCCC1)c1ccc(F)cc1,10.8%
3,COc1ccc(CCNC(=O)CS(=O)(=O)Cc2nc(-c3ccc(C)cc3)oc2C)cc1OC,3.34%
4,NC(=O)c1c(Nc2nc3c(F)cccc3s2)sc2c1CCCC2,13.4%
5,COc1ccc(NC(=O)NCc2ccc3c(c2)OCO3)c(OC)c1,-9.62%
6,CN(C)c1ccc(NC(=O)CN2C3CCCC2CC(NC(=O)c2ccccc2)C3)cc1 (stereo not given),27.2%
7,Clc1c(OCCCn2ccnc2)ccc2ccccc12,17.6%
8,S=C(NCCc1ccccc1)N1CCCCC1,66.4% (active)
9,Cc1ccc(Nc2nc(N3CCOCC3)nc(N3CCOCC3)n2)cc1Cl,5.42%
10,COC(=O)c1c(NC(=O)c2cccs2)sc2c1CCCC2,35.1%
11,CN(Cc1ccccc1)C(=O)COc1ccccc1,60.6% (active)
12,COc1ccc(C[C@H](C(=O)O)N2C(=O)c3ccc(C(=O)O)cc3C2=O)cc1,2.25%
13,Cc1cnc(NC(=O)CSc2nnc(-c3ccccc3)n2Cc2ccccc2)s1,-7.47%
14,COc1ccc(NC(=O)c2cc([N+](=O)[O-])ccc2NC(=O)CNC2CCCCC2C)c(OC)c1 (stereo not given),7.27%
15,N#Cc1c(NC(=O)CCCl)sc2c1CCCCC2,25%
16,COc1ccc2cc(-c3[nH]ncc3CNCCn3nc(C)cc3C)ccc2c1,67.7% (active)
17,CN(C(=O)c1cccc([N+](=O)[O-])c1)c1ccccc1C(=O)NCc1ccccc1,-10.6%
18,CN(C)c1ccc(-n2cccc2/C=C2/SC(=Nc3ccc(F)cc3)NC2=O)cc1,-12.2%
19,Cc1nc(N2CCN(c3ccccn3)CC2)c2c(C)c(C(=O)Nc3ccc(F)cc3)sc2n1,-7.13%
20,CC(C)(C)NC(=O)Cn1cnc([N+](=O)[O-])n1,-6.78%
21,O=C(NCCCN1CCOCC1)C1CCCN(S(=O)(=O)N2CCCCC2)C1 (stereo not given),-9.17%
22,Cc1ccccc1N1CCN(C2CCCN(C(=O)c3ocnc3C)C2)CC1 (stereo not given),-9.46%
23,COc1cc(NC(=O)c2ccc(-c3csc(C)n3)cc2)c(OC)cc1Cl,-19.7%
